This note sets out measurements from PubChem BioAssay AID463173 (ICCB-Longwood Screening Facility, Harvard Medical School, 2010).

In all, about 52,000 compounds went through this assay and about 4,300 (8.3%) were called active. Shown is part of a subset that was picked to be rich in actives. Values without a mark were called inactive. Cut-off read from the data, not from the text of the source: active = survival mostly below about 52% (no sharp cut-off); inactive = mostly above about 56%.

This assay deals with DeltatarO mutant. As to the kind of experiment: growth inhibition of S. aureus wild type versus tarO mutant, primary screen, teichoic acid synthesis inhibitors, RN4220, OD600 (AID 463173). As to conditions: OD600, 18 h, stronger effect = lower value, screened at 18.75 µg/mL (by protocol).
`COc1ccc(-n2c(=O)c3c4c(sc3n(CC(=O)N3CCCCC3C)c2=O)CCC4)c(OC)c1` (configuration not stated): the survival was 87%.

Take `Cc1ccc(NC(=O)Cn2nc3c(cc2=O)CCCC3)cc1Cl`: the survival was 93%.

As for `Cc1ccc(NC(=O)Cn2cc(C(=O)C3CCCCC3)c3ccccc32)cc1`, the survival was 62%.

Turning to `CCC1CCCCN1CCCNC(=O)c1c(O)nc2cc(C)ccn2c1=O` (configuration not stated), the survival was 80%.

Take `O=c1[nH]c(Nc2nc3ccccc3o2)nc2ccccc12`: the survival is 95%.

Turning to `CCOc1ccc(-n2nc(CO)c(C(=O)NCc3ccccn3)n2)cc1`, the survival is 53%.

For `Cc1ccc(NC(=O)CN2C(=O)c3ccccc3Sc3ccc(C(=O)N4CCOCC4)cc32)c(Cl)c1`, the survival is -5% (active).

With `Cc1[nH]c2ccccc2c1C(c1ccccc1)c1cccs1` (configuration not stated), the survival was 7% (active).

With `Cc1ccc(S(=O)(=O)N2C(=O)CCC2C(=O)NCc2ccco2)cc1` (configuration not stated), the survival is 77%.

As for `CCOc1ccc(-n2c(=O)c3c(C)c(C)sc3n(Cc3ccc(C(C)(C)C)cc3)c2=O)cc1`, the survival was 52% (active).

Regarding `CCCOC(=O)c1c(NC(=O)C2c3ccccc3Oc3ccccc32)sc2c1CCC(C)C2` (configuration not stated), the survival was 82%.

For `Cn1c(=O)c2c(-c3ccccc3)n3c(c2n(C)c1=O)C(c1ccccc1[N+](=O)[O-])Nc1ccccc1-3` (configuration not stated), the survival is 79%.

In the case of `CC1CCC(NC(=O)c2ccc3c(c2)N(Cc2ccccc2)C(=O)c2ccccc2S3(=O)=O)CC1` (configuration not stated), the survival is 115%.

As for `Cc1cc(C)cc(OCCn2c(CCNC(=O)C3CCCCC3)nc3ccccc32)c1`, the survival was 92%.

As for `Cc1ccc(-c2nnn3c2nc(N2CCC(C)CC2)c2ccccc23)cc1`, the survival was -6% (active).

Regarding `Cc1ccc(NC(=O)c2sc3ncn(Cc4cccc(F)c4)c(=O)c3c2C)c(Br)c1`, the survival was 87%.

Consider `COC(=O)CSc1nnc(COc2cccc3ccccc23)o1`, for which the survival is 46% (active).

As for `O=C(c1cc2cc3ccc(Cl)cc3nc2o1)N1CCN(c2cccc(Cl)c2)CC1`, the survival was 46% (active).

As to `COc1ccc(-n2nc(C(=O)NCCc3ccc(OC)c(OC)c3)c3c4ccccc4n(C)c3c2=O)cc1`, the survival was 89%.

For the molecule `Cc1ccc(S(=O)Cc2ccc(C(=O)NC3CCCCCC3)o2)cc1` (configuration not stated), the survival is 121%.

For the molecule `CCOc1ccc(C(=O)N2CCN(c3ccccc3)CC2)cc1`, the survival is 78%.

Take `Cc1ccc(N=Cc2ccc(C)o2)cc1`: the survival is 98%.

With `Cc1ccc(NC(=O)CSc2nc3nccnc3c(=O)n2CCc2c[nH]c3ccccc23)cc1`, the survival is 82%.

Consider `CCCCCn1c(=O)[nH]c2cc(C(=O)N3CCN(c4ccc(OC)cc4)CC3)ccc2c1=O`, for which the survival was 135%.

With `COc1ccc(C(=O)NCCn2cc(SC(C)c3ccccc3)c3ccccc32)cc1OC` (configuration not stated), the survival was 61%.

Regarding `CCn1c(C)c(C2N3CC4(C)CN2CC(CC)(C3)C4=O)c2ccccc21` (configuration not stated), the survival was 108%.

For `O=C(CCSCCc1ccccn1)Nc1ccc(Cl)cc1`, the survival is 47% (active).

Turning to `COc1ccc(NC(=O)c2cc(C3CC3)nc3c2c(C)nn3-c2ccccc2)c(OC)c1`, the survival is 37% (active).

For the molecule `Cc1ccc(CNC(=O)COCc2cc(-c3ccc4c(c3)OCO4)on2)cc1`, the survival was 75%.

In the case of `CC(=O)Nc1ccc(C(=O)NCCN2CCOCC2)cc1`, the survival was 96%.

On to `CCN1c2ccccc2-c2nc(SCC(=O)Nc3cc(C)c(Cl)cc3OC)ncc2S1(=O)=O`, for which the survival is 91%.

For the molecule `NS(=O)(=O)c1ccc(CCNc2ncnc3c2cnn3-c2cccc(Cl)c2)cc1`, the survival was 93%.

`Cc1ccc(Cl)cc1NC(=O)c1sc2nc(C)c(C)c(C)c2c1N`: the survival is 75%.

As for `CCN(CC)CCCNC(=O)CCc1c(C)n(CC)c2cc(-c3ccccc3OC)nn2c1=O`, the survival was 92%.

Consider `CC(=O)Nc1ccc(NS(=O)(=O)c2c(C(=O)N3CCCCCC3)c(C)n(C)c2C)cc1`, for which the survival was 66%.

On to `Cc1ccc(-c2cc(-c3coc4ccc(Cl)cc4c3=O)c3c(n2)-c2ccccc2OC3)cc1`, for which the survival was 77%.

For the molecule `Cc1ccc(C)c(Cn2c(=O)n(CCc3ccccc3)c(=O)c3c(C)c(C)sc32)c1`, the survival was 112%.

As to `CCC(CC)C(=O)N1CCN(Cc2ccccc2)CC1`, the survival was 94%.

With `O=C(NCc1ccc(F)cc1Cl)c1cc(=O)[nH]c2ccc(S(=O)(=O)N3CCCCC3)cc12`, the survival is 102%.

As to `CC(C)NC(=O)c1nn(C)c2c1CS(=O)(=O)c1ccccc1-2`, the survival was 51% (active).

As to `COc1ccccc1N1CCN(S(=O)(=O)CCNC(=O)COc2ccccc2F)CC1`, the survival was 83%.

For the molecule `CCN(CC)CCCNC(=O)C1CCN(S(C)(=O)=O)CC1`, the survival was 85%.

Turning to `Cc1ccccc1OCCCCn1c(CCNC(=O)C(C)(C)C)nc2ccccc21`, the survival was 36% (active).

On to `Cc1cccc(N2CCN(C(=O)Cn3ncc4c3-c3cc(C)ccc3OC4)CC2C)c1` (configuration not stated), for which the survival was 47% (active).

As for `COc1ccc2oc(-c3ccc(C)c(NC(=O)c4ccc(-c5ccccc5[N+](=O)[O-])o4)c3)nc2c1`, the survival is 42% (active).

As to `CCS(=O)(=O)Nc1cc(-c2cn3ccc(C)cc3n2)ccc1C`, the survival is 60%.

Consider `Oc1c(C(c2ccccc2)N2CCN(c3cccc(Cl)c3)CC2)sc2nc(-c3ccco3)nn12` (configuration not stated), for which the survival was 74%.

Take `Cc1ccc(CN2C(=O)C3(SCC(=O)N3c3ccc(C)c(C)c3)c3ccccc32)cc1` (configuration not stated): the survival was 99%.

In the case of `N#CC1=C(N)OC2=C(C(=O)CCC2)C12C(=O)Nc1ccc(F)cc12` (configuration not stated), the survival was 93%.

Turning to `O=C(Nc1ccc2nc(SCC(=O)N3CCCC3)sc2c1)c1cccc(Br)c1`, the survival is 57%.

As to `CC1CCc2c(sc3ncnc(NCCOCCO)c23)C1` (configuration not stated), the survival is 98%.

For `O=C(c1ccc2c(c1)C(=O)N(CCCO)C2=O)c1ccc2c(c1)C(=O)N(CCCO)C2=O`, the survival is 70%.

For `Cc1ccc(Cn2cnc3nc4c(cc3c2=O)CCCC4)cc1`, the survival was 81%.

As to `Cc1ccc(NC(=O)CCCn2c(=O)c3cccn3c3ccccc32)c(Cl)c1`, the survival is 51%.

`CCC(OC(=O)CN1C(=O)c2ccccc2C1=O)C(=O)NC1CCCC1` (configuration not stated): the survival is 83%.

With `O=C(NCc1ccccc1Cl)c1ccc2c(c1)N(Cc1ccccc1)C(=O)CS2`, the survival was 101%.

Take `COc1ccc(/C=C/C(=O)Nc2cc(-c3nc4ccccc4o3)ccc2OC)cc1`: the survival is 50%.

Consider `Nc1c(S(=O)(=O)Cc2ccccc2)sc2nc3c(cc12)CCCC3`, for which the survival is 49%.

In the case of `CCOc1ccc(C2C(=O)N(C3CCCCCC3)CC(=O)N2Cc2ccc(F)cc2)cc1OC` (configuration not stated), the survival is 117%.

On to `CCOc1cc(CNC(=O)C2CCN(c3nc4ccccc4[nH]3)CC2)cc(OCC)c1OCC`, for which the survival was 20% (active).

As to `COc1cc2nc(NCC(C)c3ccccc3)n3nc(-c4ccccc4)nc3c2cc1OC` (configuration not stated), the survival is 61%.

As to `COc1ccccc1OCCSc1nc2ccccc2n1CC(=O)N1CCOCC1`, the survival was 94%.

Regarding `CC(=O)NC1=NN(C(C)=O)C2(S1)C(=O)Nc1ccccc12` (configuration not stated), the survival was 90%.

Consider `Cn1nnnc1SCCCNCc1cccc(OCc2ccc(Cl)cc2)c1`, for which the survival was -3% (active).

For `Cc1ccc2cccc(NC(=O)c3cccc4c(Cl)cccc34)c2n1`, the survival was 63%.

Take `Cc1ccc2c(CNCc3cccc(Cl)c3)c(C(=O)O)n(Cc3ccc(F)cc3Cl)c2c1`: the survival was 70%.

Consider `Cc1ccccc1CCNC(=O)c1ccc2c(c1)nc1n2CCC(C)C1` (configuration not stated), for which the survival is 83%.

For the molecule `COc1ccc(OC)c(NC(=O)CCCc2nnc3n(C(C)C)c(=O)c4sccc4n23)c1`, the survival was 74%.

Regarding `O=C(NCc1ccccc1)C(=O)Nc1ccc2nc3n(c(=O)c2c1)CCCCC3`, the survival was 88%.

For the molecule `CCC1CCCCN1C(=O)CSc1nc(-c2ccc(OC)cc2)cc(C(F)(F)F)n1` (configuration not stated), the survival is 1% (active).

With `O=C(NCCn1cc(SCc2ccc(F)cc2)c2ccccc21)c1c(F)cccc1F`, the survival was 53% (active).

Regarding `CCCn1c2ccccc2c2cnn(CC(=O)NCC3CCN(Cc4ccc(C)cc4)CC3)c(=O)c21`, the survival was 17% (active).

`COc1ccc(-n2nnc(-c3nsc(NC(=O)c4cccc(C)c4)n3)c2C)cc1OC`: the survival is 88%.

`Cc1ccc(N2CC(c3nc(-c4ccc(Cl)cc4)no3)CC2=O)cc1F` (configuration not stated): the survival was 98%.

Turning to `Cc1ccc(C(C)C)c(OCC(=O)Nc2ccc(-c3nc4ncccc4o3)cc2C)c1`, the survival is 54%.

As for `Cc1cc(C)cc(NC(=O)Cn2c(=O)c3ccccc3n3nncc23)c1`, the survival is 83%.

With `CCOC(=O)c1ccc(NC(=O)Cn2c(=O)cc(C(F)(F)F)c3c(C)nn(C)c32)cc1`, the survival was 95%.

In the case of `Cc1ccc2c(CNCCc3ccccc3)c(C(=O)O)n(Cc3ccccc3C)c2c1`, the survival was 6% (active).

For the molecule `C/C=N/NC(=O)CSc1nc2ccccc2s1`, the survival is 96%.

As to `CCOc1ccc(-c2nnc(SCC(=O)NC3CCCC3)nc2-c2ccc(OCC)c(OC)c2)cc1OC`, the survival was 71%.

As to `CCN(CC)CCCNC(=O)CSc1nc2nc(C)c(Cc3c(F)cccc3Cl)c(C)n2n1`, the survival was 146%.

For `Cn1nc(C(=O)N2CCN(c3ccccc3F)CC2)c2c1-c1ccccc1SC2`, the survival was 32% (active).

For the molecule `COc1ccc(CCNC(=O)c2c(O)nc3ccccn3c2=O)cc1OC`, the survival was 54%.

Turning to `CC1CCC(NC(=O)c2ccc3c(c2)N(Cc2ccccc2F)C(=O)c2ccccc2S3(=O)=O)CC1` (configuration not stated), the survival was 74%.

As for `CCOC(=O)C1CCN(c2cc3c(cc2NC(=O)c2ccc(Cl)cc2)n(C)c(=O)n3C)CC1`, the survival was 93%.

As to `COCCCNC(=O)CSc1nc2ccccc2c(=O)n1Cc1ccco1`, the survival was 83%.

As for `COc1ccc(-n2c(-c3ccccc3F)nc3c(cnn3-c3ccc(C)cc3)c2=O)cc1`, the survival is 80%.
